A selection: hits, their analogues and other compounds. The true share with any hit is near 1.2%.
Avidin bead fluor = green autofluorescence of compounds with avidin beads – biophysical, 488/530 nm, flow cytometry, artefact control, profiling panel | compound fluorescence 488/530 nm; hits give high values | fluorescence (KMESF) at 10 µM | 220,000 tested, 0.38% active; in the data active = fluorescence above about 47
RGS7-Gao reg = RGS7-Galphao binding modulators, primary screen, biochemical, multiplexed bead flow cytometry | Guanine nucleotide-binding protein G(o) subunit alpha (Homo sapiens), P09471 | actives lie on both sides | binding response (% of control), % at 10 µM | 220,000 tested, 0.35% active | AID 1439, 2008; in the data active = binding response below about 49% or above about 150%; inconclusive = no clear call, values can overlap the other calls; inactive = in between;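 note: fluorescent Galphao held in activated GDP-AlF4 state binding bead-coupled RGS7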
Target sequence (P09471 whole entry, looked up): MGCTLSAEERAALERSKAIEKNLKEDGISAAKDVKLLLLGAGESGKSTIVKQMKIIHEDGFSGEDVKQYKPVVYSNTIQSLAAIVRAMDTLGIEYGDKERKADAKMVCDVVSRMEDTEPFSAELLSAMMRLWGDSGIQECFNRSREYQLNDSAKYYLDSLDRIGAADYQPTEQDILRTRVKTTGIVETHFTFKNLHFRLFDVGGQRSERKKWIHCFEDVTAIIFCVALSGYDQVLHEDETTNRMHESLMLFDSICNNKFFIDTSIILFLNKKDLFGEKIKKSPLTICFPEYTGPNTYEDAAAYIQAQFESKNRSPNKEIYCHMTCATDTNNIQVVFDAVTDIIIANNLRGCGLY
RGS4-Gao reg = modulators of RGS4 binding to Galphao, primary screen, biochemical, multiplexed bead flow cytometry. Guanine nucleotide-binding protein G(o) subunit alpha (Homo sapiens), P09471. actives lie on both sides. binding response (% of control), % at 10 µM. 220,000 tested, 0.33% active. AID 1415, 2008; in the data active = binding response below about 49% or above about 150%; inactive = in between;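 note: fluorescent Galphao activated with aluminum fluoride binding bead-coupled RGS4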
GSH bead fluor = compound fluorescence on glutathione beads, profiling panel, artefact control, biophysical, 488/530 nm, flow cytometry. GSH beads flow cytometry, compound fluorescence 488/530 nm; hits give high values. fluorescence (KMESF) at 10 µM. 190,000 tested, 0.25% active. AID 1776, 2009; in the data active = fluorescence above about 89;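 note: glutathione beads carrying GST-tagged Bcl family fusion proteins plus one bare bead set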
RGS8-Gao = RGS8-Galphao binding modulators, primary screen, biochemical, multiplexed bead flow cytometry. response (percent of control binding), % at 10 µM. 220,000 tested, 0.34% active. AID 1423, 2008. Guanine nucleotide-binding protein G(o) subunit alpha (Homo sapiens), P09471. actives lie on both sides; in the data active = response below about 60% or above about 140%; inactive = in between;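 note: Galphao activated as the GDP aluminium fluoride complex binding bead-coupled RGS8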
RGS16-Gao = modulators of RGS16 binding to Galphao, primary screen, biochemical, human proteins, multiplexed bead flow cytometry; bead-based flow cytometry RGS16-Galphao binding, fluorescence; actives lie on both sides; binding response (% of control), % at 10 µM; Regulator of G-protein signaling 16 (Homo sapiens) + Guanine nucleotide-binding protein …; 220,000 tested, 0.38% active; AID 1441, 2008;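 note: Galphao activated by GDP with aluminum fluoride before binding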
RGS4-Gao HTS = modulators of RGS–Galpha-o binding, primary screen, biochemical, multiplexed beads, flow cytometry, RGS4/7/8/16/19. RGS4–Galpha-o binding response, % at 10 µM. multiplexed bead flow cytometry. shares compounds with RGS16-Gao. AID 1504, 2009. 1,600 tested, 99% active;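 note: fluorescently labeled Galpha-o bound to GDP with aluminium fluoride binding biotinylated RGS beads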
Avidin counter = disruption of biotin probe capture by avidin, counter-screen for RGS protein interaction modulators, biochemical, flow cytometry, bead-based; shares compounds with RGS16-Gao; streptavidin beads, fluorescein-biotin binding; inhibition, % at 10 µM; 1,700 tested, under 10 active; AID 1783, 2009;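 active = inhibition above 50%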;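 note: median green fluorescence of gated singlet beads compared with DMSO control wells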
RGS8-Gao single = RGS8-Galphao binding modulators, confirmation, biochemical, multiplexed bead flow cytometry, single concentration; shares compounds with RGS16-Gao; binding response (% of control), % at 10 µM; bead-based flow cytometry RGS8-Galphao binding, fluorescence; actives lie on both sides; 1,700 tested, 3% active; AID 1836, 2009; in the data active = binding response below about 72% or above about 130%; inactive = in between;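 note: Galphao activated as GDP AlF4 complex before binding bead RGS8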
RGS7-Gao confirm = RGS7-Galphao binding modulators, confirmation, biochemical, multiplexed bead flow cytometry, single concentration; shares compounds with RGS16-Gao; bead-based flow cytometry RGS7-Galphao binding; actives lie on both sides; response (percent of control binding), % at 10 µM; 1,700 tested, 7.8% active; in the data active = response below about 75% or above about 130%; inactive = in between;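 note: fluorescent Galphao activated with GDP and aluminum fluoride binding bead-coupled RGS7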
RGS16-Gao conf = modulators of RGS16-Galphao protein binding, confirmation, biochemical, single concentration, multiplexed bead flow cytometry; 1,700 tested, 4% active; AID 1838, 2009; response (% of control binding), % at 10 µM; bead-based flow cytometry; actives lie on both sides; shares compounds with RGS16-Gao; in the data active = response below about 74% or above about 130%; inactive = in between;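 note: Galphao activated as the GDP aluminium fluoride complex binding bead-coupled RGS16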
RGS4-Gao single = modulators of RGS4-Galphao protein binding, confirmation, biochemical, single concentration, multiplexed bead flow cytometry; shares compounds with RGS16-Gao; binding response (% of control), % at 10 µM; 1,700 tested, 4% active; actives lie on both sides; in the data active = binding response below about 74% or above about 130%; inactive = in between
RGS19-Gao conf = regulators of RGS19-Galphao binding, confirmation, biochemical, single point, multiplexed bead flow cytometry. 1,700 tested, 5% active. AID 1841, 2009. bead-based flow cytometry RGS19-Galphao binding; actives lie on both sides. response (percent of control binding), % at 10 µM. shares compounds with RGS16-Gao; in the data active = response below about 50% or above about 160%; inactive = in between
Target sequence (P09471 whole entry, looked up): as above
Target sequence (P49795 whole entry, looked up): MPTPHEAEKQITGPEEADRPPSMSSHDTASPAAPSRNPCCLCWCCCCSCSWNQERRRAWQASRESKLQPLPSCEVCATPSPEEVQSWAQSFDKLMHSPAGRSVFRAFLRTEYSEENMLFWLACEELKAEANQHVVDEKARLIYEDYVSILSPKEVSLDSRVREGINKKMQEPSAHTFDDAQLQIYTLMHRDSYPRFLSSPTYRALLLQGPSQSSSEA
A number is an active result; n = inactive; u = inconclusive; x = no result given; + = active, no number; [ ] = dose if it differs, or a comment. Unless noted, the rule behind the calls is not given here.

SMILES | Avidin bead fluor | RGS7-Gao reg | RGS4-Gao reg | GSH bead fluor | RGS8-Gao | RGS16-Gao | RGS4-Gao HTS | Avidin counter | RGS8-Gao single | RGS7-Gao confirm | RGS16-Gao conf | RGS4-Gao single | RGS19-Gao conf
CC(C)(C)OC(=O)NNC(=O)NC12CC3CC(CC(C3)C1)C2 | n | n | n | n | n | n | x | x | x | x | x | x | x
COc1ccccc1OCCCCOc1ccccc1C(C)=O | n | 7.4 | 18 | n | 15 | 6.0 | x | n | n | n | n | n | n
CCOc1ccc(NC(=O)CC2C(=O)N(c3ccccc3)C(=O)N2Cc2ccccn2)cc1 (stereo unspecified) | n | n | n | n | 144[activator] | n | 135 | n | n | n | n | n | n
O=c1oc2ccccc2c(N2CCCC2)c1[N+](=O)[O-] | n | 157[activator] | 157[activator] | n | 161[activator] | 180[activator] | x | n | n | n | n | n | n
CN(c1ccccc1)c1nc2ccsc2c(=O)s1 | 169 | 247[activator] | n | n | n | n | 127 | n | n | n | n | n | n
CCOc1ccc2sc(NS(=O)(=O)c3ccc(OC)c(OC)c3)nc2c1 | x | x | x | n | x | x | x | n | n | n | n | n | n
O=C(Cn1c(=O)oc2cccnc21)Nc1ccc(C(F)(F)F)cc1 | n | u | n | x | n | n | x | x | x | x | x | x | x
Cc1cn2c(N)c(C=C3C=C(Cl)C(=O)C(Cl)=C3)c(=O)nc2s1 | 179 | 473.5[activator] | 548.7[activator] | n | n | 443.8[activator] | x | n | 140.8[activator] | +[activator] | 449.0[activator] | 658.7[activator] | +[activator]
COc1cc2c(cc1OC)C(C(=O)NCc1cccnc1)C(c1cccnc1)N(C)C2=O (stereo unspecified) | 174 | 169.9[activator] | n | n | n | n | 118.5 | x | x | x | x | x | x
NC(CC(=O)O)c1ccc(Br)cc1 (stereo unspecified) | n | n | n | n | n | 179[activator] | 107 | n | n | n | n | n | n
COc1ccc(CNC(=O)NC(C)(C)c2cccc(C(C)(C)NC(=O)NCc3ccc(OC)cc3)c2)cc1 | n | n | n | n | n | n | x | x | x | x | x | x | x
O/N=C/c1ccc(OCc2ccccc2)c(Br)c1 | n | n | n | n | n | 3.0 | 84 | n | n | n | n | n | n
Cc1ccc(Cl)cc1NC(=O)COC(=O)C1CC1 | n | n | n | n | n | n | x | x | x | x | x | x | x
CC(=O)c1cccc(NC(=O)NCCc2c[nH]c3ccccc23)c1 | n | u | n | x | n | n | x | x | x | x | x | x | x
O=C(NCC1(c2ccccc2)CCCC1)C(=O)N1CCOCC1 | n | n | n | n | n | 21 | 83 | n | n | n | n | n | n
O=c1oc2ccccc2c(N2CCCCC2)c1[N+](=O)[O-] | n | n | n | n | n | n | x | x | x | x | x | x | x
CCOc1ccc(CCNC(=O)c2[nH]c(C)c(C(C)=O)c2C)cc1OCC | x | x | x | n | x | x | x | n | n | n | n | n | n
Cc1ccc(C)c(C(=O)OCC(=O)Nc2cccc(S(=O)(=O)NC3=NCCCCC3)c2)c1 | n | n | n | n | n | n | x | x | x | x | x | x | x
COc1cc(OC)cc(C(=O)N[C@H](C(=O)OCC(=O)Nc2ccc(F)c(F)c2F)C(C)C)c1 | n | u | n | n | n | n | x | x | x | x | x | x | x
Cc1ccc(-n2c(SC3CCOC3=O)nc3ccccc3c2=O)cc1 (stereo unspecified) | n | u | n | n | n | n | x | x | x | x | x | x | x
Cc1ccc(NC(=S)N(CCCN2CCCC2)Cc2cccn2Cc2ccc(Cl)cc2)cc1Cl | n | 165.2[activator] | n | n | n | n | 149.9 | n | n | n | n | n | n
CN(CC(=O)NCc1ccccc1Cl)CC(=O)Nc1cccc(F)c1 | n | n | n | n | n | n | x | x | x | x | x | x | x
O=C(Nc1ccccn1)C(=O)Nc1ccccn1 | n | u | n | x | n | n | x | x | x | x | x | x | x
CCOc1ccc(CC(=O)Nc2ccc(NC(=O)c3ccco3)cc2)cc1OCC | n | 20.2 | 27.9 | n | 22.9 | 16.4 | x | n | n | n | n | n | n
CCOc1ccc(-c2nn(-c3ccccc3)cc2/C=C2\SC(N)=NC2=O)cc1C | n | 16 | 22 | n | 12 | 1.8 | x | n | n | n | n | n | n
SMILES | Avidin bead fluor | RGS7-Gao reg | RGS4-Gao reg | GSH bead fluor | RGS8-Gao | RGS16-Gao | RGS4-Gao HTS | Avidin counter | RGS8-Gao single | RGS7-Gao confirm | RGS16-Gao conf | RGS4-Gao single | RGS19-Gao conf
Cn1c(Cc2ccccc2)nnc1SCC(=O)c1cccs1 | n | n | n | n | n | n | x | x | x | x | x | x | x
C=CCn1c(SCC(=O)c2[nH]c(C)c(C(=O)OCC)c2C)nc2scc(-c3ccc(OC)c(OC)c3)c2c1=O | n | n | 168[activator] | n | n | 191[activator] | x | n | n | n | n | n | n
O=S(=O)(NCC(Nc1ccc(Cl)cc1)c1ccccc1)c1ccccc1 (stereo unspecified) | n | n | n | n | n | n | x | x | x | x | x | x | x
COc1c(Cl)cc(Cl)cc1C(=O)Nc1ccc(C(=O)O)cc1 | n | n | n | n | n | n | x | x | x | x | x | x | x
Cc1ccc(-n2c(SCC(=O)NCc3ccco3)nc3c([nH]c4ccccc43)c2=O)cc1 | n | -11 | -3.0 | n | 6.5 | -4.2 | x | n | n | n | n | n | n
CCCC1(C(=O)OCC)NC(c2ccco2)C2C(=O)N(C)C(=O)C21 (stereo unspecified) | n | n | n | n | n | n | x | x | x | x | x | x | x
CCOC(=O)c1c(C)[nH]c(C(=O)CSc2nnc(-c3ccncc3)n2CC)c1C | n | n | n | n | n | n | x | x | x | x | x | x | x
COCCCn1c(-c2ccc(Cl)cc2)n[nH]c1=S | x | x | x | n | x | x | x | n | n | n | n | n | n
O=C(COC(=O)C1CCCCC1)NCCc1ccccc1 | n | n | n | n | n | n | x | x | x | x | x | x | x
Nc1[nH]nc2nc(-c3ccccc3)[nH]c(=O)c12 | n | u | n | x | n | n | x | x | x | x | x | x | x
CSC(=NNC(=O)c1ccc(O)cc1)SC | n | n | n | n | n | n | x | x | x | x | x | x | x
